Results published in the supplement of paper PMC6555819.

How the values were obtained:
Assay in all cases: PBM binding z-score (relative to random genomic background probes); higher = stronger binding; sequences stand for … in GC…GCGATTGACAGCGTAGAATGAAGG
[1] = tested on: PPARg:RXRa DBDmut IVT, anti-RXR (DBD mutation: RXRa K156A/R161A, NR concentration 270 nM, RXRa partner concentration 90 nM)
How it was run: (§1)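 Random background probes are the reference for binding z-scores. These scores derive from regression-normalized fluorescence on custom Agilent 4×180K protein-binding microarrays incubated 1 h with ligand-free nuclear receptor dimers. Binding was detected with antibodies against each partner (one per run).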

[2] = tested on: PPARg:RXRa IVT, anti-PPARg (NR concentration 270 nM, RXRa partner concentration 90 nM)
How it was run: as §1

[3] = tested on: PPARg DBDmut:RXRa IVT, anti-PPARg (DBD mutation: PPARg1 K132A/R137A, NR concentration 270 nM, RXRa partner concentration 90 nM)
How it was run: as §1

[4] = tested on: PPARg DBDmut IVT, anti-PPARg (DBD mutation: PPARg1 K132A/R137A, NR concentration 270 nM)
How it was run: as §1

[5] = tested on: PPARg homodimer (NR concentration 180 nM)
How it was run: as §1

[6] = tested on: PXR:RXRa (NR concentration 270 nM, RXRa partner concentration 90 nM)
How it was run: as §1

[7] = tested on: PXR homodimer (NR concentration 270 nM)
How it was run: as §1

[8] = tested on: RARa:RXR (NR concentration 270 nM, RXRa partner concentration 90 nM)
How it was run: as §1

[9] = tested on: RARa homodimer (NR concentration 270 nM)
How it was run: as §1

[10] = tested on: RARb:RXRa (NR concentration 270 nM, RXRa partner concentration 90 nM)
How it was run: as §1

[11] = tested on: RARb homodimer (NR concentration 270 nM)
How it was run: as §1

[12] = tested on: RARg:RXRa (NR concentration 270 nM, RXRa partner concentration 90 nM)
How it was run: as §1

[13] = tested on: RARg homodimer (NR concentration 270 nM)
How it was run: as §1

[14] = tested on: RXRa DBDmut IVT, anti-RXR (DBD mutation: RXRa K156A/R161A, NR concentration 90 nM)
How it was run: as §1

[15] = tested on: RXRa homodimer (NR concentration 180 nM)
How it was run: as §1

[16] = tested on: THRa:RXRa (NR concentration 90 nM, RXRa partner concentration 90 nM)
How it was run: as §1

[17] = tested on: THRa homodimer (NR concentration 90 nM)
How it was run: as §1

[18] = tested on: VDR homodimer (NR concentration 270 nM)
How it was run: as §1

Sequence	PBM binding z-score [1]	PBM binding z-score [2]	PBM binding z-score [3]	PBM binding z-score [4]	PBM binding z-score [5]	PBM binding z-score [6]	PBM binding z-score [7]	PBM binding z-score [8]	PBM binding z-score [9]	PBM binding z-score [10]	PBM binding z-score [11]	PBM binding z-score [12]	PBM binding z-score [13]	PBM binding z-score [14]	PBM binding z-score [15]	PBM binding z-score [16]	PBM binding z-score [17]	PBM binding z-score [18]
TAGGCTAGGTCAGATCGGGCCAGTATACGCTATA	0.883	1.39	-0.0594	-0.524	0.195	1.54	-0.57	1.55	-0.477	3.3	2.06	2.87	3.61	-0.36	1.45	4.13	-0.412	-0.515
AGTCAAAGTTCAGGACGGGGTAACGTAAAGCACG	0.312	2.3	1.25	1.24	1.87	3.66	1.28	3.45	1.36	4.13	3.27	5.09	4.51	2.98	3.43	3.8	1.55	2.58
TTACCAAGGTGACAGGTCGTTGATGCACGCCTTG	2.31	3.79	0.46	0.0595	1.64	0.764	0.0726	1.14	-0.207	2.05	1.52	1.37	1.17	0.0135	1.61	2.19	1.19	0.797
CCTAGCAGGCCAAACTGGGTCACTCAAGGCTTGA	4.11	4.34	-0.371	-1.09	0.924	1.05	-0.482	1.77	-0.26	1.61	2.17	1.16	1.51	0.301	0.807	3.68	0.159	-0.107
TCTCGGAGGACTCGAAAGGTCAGAGCTCGACATC	1.26	0.952	-0.254	-0.419	1.63	3.16	0.0023	3.76	-0.0102	3.62	4.25	3.85	3.31	0.558	3.57	2.68	0.256	0.189
ATCGAAAGGTCGTGAGGTGAGTATCCAGAAAGGC	0.293	2.48	1.2	1.27	1.41	3.13	0.135	4.25	0.545	3.93	2.99	4.59	3.92	1.15	5.24	3.28	1.55	0.852
TCTCGGAGGACTCGAAGGTCAGAGCTTTCCAGAG	1.45	0.0197	-0.446	-1.86	0.353	1.04	-0.316	1.48	-1.07	2.17	2.73	1.7	1.24	0.262	1.41	1.65	-0.0603	-0.0798
